Measured values as given in PubChem BioAssay (Tox21).
Records with an inconclusive call do not appear. Calls of active or inactive are those of the source. Unless noted, calls come from the whole dose curve; as a rule, active = well fitted curve in the direction sought with a large enough effect in the repeat runs; inconclusive = weak or mixed curves; inactive = no such curve, though single readings can be large; an effect the other way counts as inactive or inconclusive.

How the values were obtained:
[1] = qHTS assay to identify aromatase inhibitors - cell viability counter screen (AID 743084);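 note: cells stimulated with testosterone during compound exposure; nearly all actives have a fitted effect of over 55% in size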
[2] = target: Aryl hydrocarbon receptor (Homo sapiens) (UniProt P35869); test: qHTS assay to identify small molecule that activate the aryl hydrocarbon receptor (AhR) signaling pathway (AID 743085);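 note: HG2L7.5c1 human HepG2 liver cells with stably integrated DRE-driven firefly reporter; series mostly up to about 70 µM; nearly all actives have a fitted effect of over 15% in size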
Sequence of Aryl hydrocarbon receptor (Homo sapiens) (P35869 whole entry, looked up): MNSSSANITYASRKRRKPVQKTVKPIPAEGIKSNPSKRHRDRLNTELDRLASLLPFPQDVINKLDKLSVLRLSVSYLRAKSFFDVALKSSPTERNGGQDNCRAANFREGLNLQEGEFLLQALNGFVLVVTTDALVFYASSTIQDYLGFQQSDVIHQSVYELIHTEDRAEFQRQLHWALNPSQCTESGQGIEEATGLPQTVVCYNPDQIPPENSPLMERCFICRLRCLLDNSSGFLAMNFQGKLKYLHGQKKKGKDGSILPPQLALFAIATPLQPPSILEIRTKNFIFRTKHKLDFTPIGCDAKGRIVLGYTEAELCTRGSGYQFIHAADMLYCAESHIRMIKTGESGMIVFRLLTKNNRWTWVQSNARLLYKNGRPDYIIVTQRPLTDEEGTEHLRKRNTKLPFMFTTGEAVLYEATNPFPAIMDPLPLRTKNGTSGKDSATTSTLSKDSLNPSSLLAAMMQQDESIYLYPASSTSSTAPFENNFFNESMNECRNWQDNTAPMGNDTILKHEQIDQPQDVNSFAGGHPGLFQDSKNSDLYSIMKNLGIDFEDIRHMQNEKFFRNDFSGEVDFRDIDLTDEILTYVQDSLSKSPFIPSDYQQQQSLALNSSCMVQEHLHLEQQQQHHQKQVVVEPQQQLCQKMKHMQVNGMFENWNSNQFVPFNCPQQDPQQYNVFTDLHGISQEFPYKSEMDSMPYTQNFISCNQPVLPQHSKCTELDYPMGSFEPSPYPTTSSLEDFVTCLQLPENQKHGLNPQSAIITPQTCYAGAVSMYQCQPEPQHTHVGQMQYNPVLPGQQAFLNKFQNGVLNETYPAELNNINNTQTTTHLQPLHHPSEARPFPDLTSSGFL
Method in brief: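 24 h compound exposure, 37C, HepG2-derived HG2L7.5c1 cells with DRE-responsive luciferase. Readouts: fluorescence viability, then luminescence at room temperature after 30 min.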

[3] = target: Peroxisome proliferator-activated receptor gamma (Homo sapiens) (UniProt P37231); test: qHTS assay to identify small molecule agonists of the peroxisome proliferator-activated receptor gamma (PPARg) signaling pathway (AID 743094; active = well fitted activation curve with a large enough effect in the signal ratio in the repeat runs, not every such curve was filed as active; the % refers to the signal ratio)
Sequence of Peroxisome proliferator-activated receptor gamma (Homo sapiens) (P37231 whole entry, looked up): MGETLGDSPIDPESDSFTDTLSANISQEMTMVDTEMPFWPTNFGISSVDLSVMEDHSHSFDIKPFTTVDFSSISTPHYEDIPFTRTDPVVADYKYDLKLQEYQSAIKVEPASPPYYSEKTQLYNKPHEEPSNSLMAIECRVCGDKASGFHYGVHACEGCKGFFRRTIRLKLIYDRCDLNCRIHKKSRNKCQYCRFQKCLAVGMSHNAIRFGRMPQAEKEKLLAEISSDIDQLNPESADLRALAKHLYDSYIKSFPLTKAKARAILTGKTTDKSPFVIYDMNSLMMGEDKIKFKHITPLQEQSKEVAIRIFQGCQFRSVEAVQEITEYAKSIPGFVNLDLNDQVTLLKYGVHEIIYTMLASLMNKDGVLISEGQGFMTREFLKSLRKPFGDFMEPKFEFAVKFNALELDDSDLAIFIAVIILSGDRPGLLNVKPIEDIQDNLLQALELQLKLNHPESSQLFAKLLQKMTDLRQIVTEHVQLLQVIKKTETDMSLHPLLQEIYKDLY
Method in brief: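 Fluorescence-based beta-lactamase readout in HEK293H PPARg UAS-bla cells after 17 h compound exposure (37C) and 1 h B/G FRET substrate incubation at room temperature.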

[4] = qHTS assay to identify small molecule antagonists of the peroxisome proliferator-activated receptor gamma (PPARg) signaling pathway - cell viability counter screen (AID 743194); note: nearly all actives have a fitted effect of over 55% in size
Method in brief: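 Cytotoxicity counter screen in PPARg-bla HEK293H cells, same wells as reporter assay. Compounds plus 50 nM rosiglitazone (final) for 17 h at 37 C, then viability read by CellTiter-Glo luminescence.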

[5] = qHTS assay for small molecule agonists of the antioxidant response element (ARE) signaling pathway (AID 743202; active = well fitted activation curve with a large enough effect in the signal ratio in the repeat runs, not every such curve was filed as active; the % refers to the signal ratio)
Method in brief: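 HepG2 ARE-bla reporter line, 2,000 cells/well; 5 h preincubation 37 C/5% CO2; compound (DMSO) 16 h 37 C; B/G FRET substrate 2 h RT; fluorescence intensity.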

[6] = qHTS assay for small molecule agonists of the antioxidant response element (ARE) signaling pathway - cell viability counter screen (AID 743203; calls by dose curve; note: nearly all actives have a fitted effect of over 55% in size)
Method in brief: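 Parallel cytotoxicity read-out for the ARE-bla screen: HepG2 reporter cells, 16 hrs with compounds, then CellTiter-Glo luminescence.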

[7] = qHTS assay for small molecule activators of the heat shock response signaling pathway - cell viability counter screen (AID 743209); note: nearly all actives have a fitted effect of over 50% in size
Method in brief: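 To flag cytotoxic compounds, HSE-bla HeLa cells plated at 1500 cells/well were dosed for 5 h at 37 C, followed by the reporter FRET read and then CellTiter-Glo, with luminescence recorded 30 min after reagent addition.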

[8] = qHTS assay for small molecule activators of the heat shock response signaling pathway (AID 743210; active = well fitted activation curve with a large enough effect in the signal ratio in the repeat runs, with a control signal flat, not every such curve was filed as active; the % refers to the signal ratio;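 note: HeLa cells with beta-lactamase reporter driven by heat shock elements; series mostly up to about 63 µM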)
Method in brief: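 Beta-lactamase reporter read-out: FRET substrate fluorescence after 2.5 h at RT, following 5 h compound treatment at 37 C of HeLa cells carrying HSE-driven bla reporter; quantitative HTS format.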

[9] = qHTS assay to identify small molecule agonists of the peroxisome proliferator-activated receptor delta (PPARd) signaling pathway - cell viability counter screen (AID 743211); note: nearly all actives have a fitted effect of over 55% in size
Method in brief: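 Luminescent ATP viability assay (CellTiter-Glo, 30 min RT) in UAS-bla HEK293H cells carrying the PPAR delta reporter construct, 3000 cells/well, after a 17 h compound treatment at 37 C.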

[10] = target: Peroxisome proliferator-activated receptor delta (Homo sapiens) (UniProt Q03181); test: qHTS assay to identify small molecule agonists of the peroxisome proliferator-activated receptor delta (PPARd) signaling pathway (AID 743212; calls by dose curve)
Sequence of Peroxisome proliferator-activated receptor delta (Homo sapiens) (Q03181 whole entry, looked up): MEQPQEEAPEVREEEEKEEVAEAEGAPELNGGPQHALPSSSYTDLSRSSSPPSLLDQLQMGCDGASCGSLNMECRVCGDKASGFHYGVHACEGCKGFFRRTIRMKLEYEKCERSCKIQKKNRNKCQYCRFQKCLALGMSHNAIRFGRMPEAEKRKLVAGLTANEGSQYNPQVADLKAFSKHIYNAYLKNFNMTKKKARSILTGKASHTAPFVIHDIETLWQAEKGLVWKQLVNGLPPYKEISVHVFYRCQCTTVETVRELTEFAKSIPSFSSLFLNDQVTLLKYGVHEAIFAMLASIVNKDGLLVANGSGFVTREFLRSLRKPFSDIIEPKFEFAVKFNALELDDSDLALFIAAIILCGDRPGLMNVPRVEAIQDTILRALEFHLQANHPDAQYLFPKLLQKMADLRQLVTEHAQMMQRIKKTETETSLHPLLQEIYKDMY
Method in brief: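 Read-out: beta-lactamase FRET fluorescence after 2 h room-temperature incubation with LiveBLAzer B/G substrate. Cells were HEK293H carrying a UAS-bla reporter for PPARd, treated at 37 C with DMSO-dissolved compounds.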

[11] = qHTS assay to identify small molecule antagonists of the peroxisome proliferator-activated receptor delta (PPARd) signaling pathway - cell viability counter screen (AID 743213); note: nearly all actives have a fitted effect of over 50% in size
Method in brief: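 Agonist-stimulated (L165041, 300 nM final) HEK293H PPARd UAS-bla cells are exposed to compounds for 17 h at 37 C, and ATP-based luminescence (CellTiter-Glo) from the same wells reports cytotoxicity.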

[12] = target: Peroxisome proliferator-activated receptor delta (Homo sapiens) (UniProt Q03181); test: qHTS assay to identify small molecule antagonists of the peroxisome proliferator-activated receptor delta (PPARd) signaling pathway (AID 743215; active = well fitted inhibition curve with a large enough effect in the signal ratio in the repeat runs, not every such curve was filed as active; the % refers to the signal ratio; note: series mostly up to about 62 µM)
Method in brief: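 Screen format: qHTS, antagonist mode. HEK293H PPARd-bla cells received compound and 300 nM L165041 (final), 17 h, 37 C. Beta-lactamase detected via FRET substrate fluorescence, 2 h, room temperature.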

[13] = qHTS assay to identify small molecule agonists of the farnesoid-X-receptor (FXR) signaling pathway - cell viability counter screen (AID 743218); note: nearly all actives have a fitted effect of over 45% in size
Method in brief: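 Same-well cytotoxicity check on FXR-UAS-bla HEK 293T cells: 5 h attachment, 16 h compound at 37 C, CellTiter-Glo luminescence read at room temperature after 30 min.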

[14] = qHTS assay to identify small molecule antagonists of the farnesoid-X-receptor (FXR) signaling pathway - cell viability counter screen (AID 743221; active = well fitted cell-killing curve with a large enough effect in the repeat runs, not every such curve was filed as active; note: nearly all actives have a fitted effect of over 50% in size)
Method in brief: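 In GeneBLAzer FXR-UAS-bla HEK 293T cells stimulated with 50 uM chenodeoxycholic acid (final), compounds acted for 16 h at 37 C. Viability was assessed afterwards by CellTiter-Glo luminescence.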

[15] = target: Vitamin D3 receptor (Homo sapiens) (UniProt P11473); test: qHTS assay to identify small molecule agonists of the vitamin D receptor (VDR) signaling pathway (AID 743222; calls by dose curve)
Sequence of Vitamin D3 receptor (Homo sapiens) (P11473 whole entry, looked up): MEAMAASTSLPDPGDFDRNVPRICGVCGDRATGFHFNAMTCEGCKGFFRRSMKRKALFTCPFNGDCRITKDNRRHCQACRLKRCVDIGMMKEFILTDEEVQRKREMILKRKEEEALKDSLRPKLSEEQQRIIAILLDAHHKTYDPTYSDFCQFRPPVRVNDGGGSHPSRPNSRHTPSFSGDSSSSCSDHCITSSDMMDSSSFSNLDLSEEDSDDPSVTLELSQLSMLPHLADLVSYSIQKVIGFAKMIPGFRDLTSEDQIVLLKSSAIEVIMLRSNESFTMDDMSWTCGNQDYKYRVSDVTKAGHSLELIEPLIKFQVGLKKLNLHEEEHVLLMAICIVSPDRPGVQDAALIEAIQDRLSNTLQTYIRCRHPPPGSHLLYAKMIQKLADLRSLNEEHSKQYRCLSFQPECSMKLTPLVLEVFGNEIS
Method in brief: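 Using LiveBLAzer B/G FRET detection, agonism was scored in VDR-bla cells exposed overnight (16 h, 37C) to DMSO-dissolved compounds; substrate incubation was 2 h at room temperature.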

[16] = qHTS assay to identify small molecule that activate the aryl hydrocarbon receptor (AhR) signaling pathway - cell viability counter screen (AID 743086);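 note: HepG2 liver cells carrying the AhR DRE luciferase reporter; series mostly up to about 70 µM; nearly all actives have a fitted effect of over 45% in size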
Method in brief: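 HepG2-AhR-luc (HG2L7.5c1) cells, 4000/well, treated 24 h at 37 C with compound; viability measured as CellTiter-Fluor fluorescence after 30 min in the same wells as the luciferase read.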

[17] = target: Peroxisome proliferator-activated receptor gamma (Homo sapiens) (UniProt P37231); test: qHTS assay to identify small molecule antagonists of the peroxisome proliferator-activated receptor gamma (PPARg) signaling pathway (AID 743191; calls by dose curve; note: series mostly up to about 63 µM; nearly all actives have a fitted effect of over 30% in size)
Method in brief: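 GeneBLAzer PPARg UAS-bla HEK293H cells, 5 h post-plating, exposed to compounds 17 h at 37C. LiveBLAzer B/G FRET substrate added for 1 h at room temperature; beta-lactamase reporter read by fluorescence intensity.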

[18] = target: Bile acid receptor (Homo sapiens) (UniProt Q96RI1); test: qHTS assay to identify small molecule agonists of the farnesoid-X-receptor (FXR) signaling pathway (AID 743220; active = well fitted activation curve with a large enough effect in the signal ratio in the repeat runs, not every such curve was filed as active; the % refers to the signal ratio)
Sequence of Bile acid receptor (Homo sapiens) (Q96RI1 whole entry, looked up): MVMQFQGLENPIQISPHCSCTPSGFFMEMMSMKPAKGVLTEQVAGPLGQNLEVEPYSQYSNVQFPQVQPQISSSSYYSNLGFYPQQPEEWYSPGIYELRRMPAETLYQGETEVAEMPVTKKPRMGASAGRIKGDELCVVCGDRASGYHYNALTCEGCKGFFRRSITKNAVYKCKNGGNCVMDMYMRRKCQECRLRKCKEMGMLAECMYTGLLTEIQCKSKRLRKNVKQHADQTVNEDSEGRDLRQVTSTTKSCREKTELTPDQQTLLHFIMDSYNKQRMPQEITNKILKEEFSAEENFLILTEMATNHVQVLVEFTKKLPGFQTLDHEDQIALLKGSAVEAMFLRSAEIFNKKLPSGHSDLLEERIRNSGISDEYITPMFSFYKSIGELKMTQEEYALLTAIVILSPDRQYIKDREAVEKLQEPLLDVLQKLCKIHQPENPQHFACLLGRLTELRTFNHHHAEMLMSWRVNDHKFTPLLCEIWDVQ
Method in brief: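 FXR-UAS-bla HEK 293T cells carrying a UAS-driven beta-lactamase reporter were plated for 5 h at 37C/5% CO2, then exposed to DMSO-dissolved Tox21 10K compounds for 16 h at 37C. A LiveBLAzer B/G FRET substrate was loaded for 2 h at room temperature before fluorescence reading.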

[19] = target: Vitamin D3 receptor (Homo sapiens) (UniProt P11473); test: qHTS assay to identify small molecule antagonists of the vitamin D receptor (VDR) signaling pathway (AID 743223; active = well fitted inhibition curve with a large enough effect in the signal ratio in the repeat runs, not every such curve was filed as active; the % refers to the signal ratio)
Method in brief: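 Agonist 1alpha,25-dihydroxyvitamin D3 (3 nM in well) was added with each compound to VDR-bla cells preincubated 4 h. Cells stood 16 h at 37C, then FRET substrate 2 h at room temperature; fluorescence intensity recorded.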

Measured: Potency

CCn1cc(C(=O)O)c(=O)c2cc(F)c(N3CCN(C)CC3)cc21
not listed: [15] | [16] | [17] | [18] | [19]
inactive: all other assays above

CCOC(=O)[C@H](CCc1ccccc1)N[C@@H](C)C(=O)N1CCC[C@H]1C(=O)O
not listed: [4] | [5] | [9] | [11] | [16] | [17] | [18] | [19]
inactive: all other assays above

CC(C)[N+](C)(C)CC(O)COc1cccc2ccccc12 (centres undefined)
not listed: [2] | [5] | [13] | [15] | [18] | [19]
inactive: all other assays above

OC1OC[C@@H](O)[C@H](O)[C@H]1O (some centres undefined)
not listed: [10] | [12] | [13] | [15] | [16] | [17] | [18] | [19]
inactive: all other assays above

C1=C\CC/C=C\CC/C=C\CC/1
not listed: [2] | [7] | [8] | [19]
inactive: all other assays above

CC(=O)c1ccc(C)cc1
not listed: [2] | [18]
inactive: all other assays above

O=[N+]([O-])c1ccc(Oc2ccc([N+](=O)[O-])cc2)cc1
not listed: [10] | [13] | [16] | [17] | [18]
inactive: all other assays above

Cc1nccn1CC1CCc2c(c3ccccc3n2C)C1=O (centres undefined)
not listed: [4] | [10] | [12] | [16] | [17] | [18]
inactive: all other assays above

CCN1CCCC1CNC(=O)c1cc(S(N)(=O)=O)ccc1OC (centres undefined)
not listed: [2] | [7] | [10] | [11] | [12] | [14] | [18]
inactive: all other assays above

C[N+](C)(C)CC[N+]1(C)Cc2c(Cl)c(Cl)c(Cl)c(Cl)c2C1
not listed: [2] | [5] | [8] | [14] | [18]
inactive: all other assays above
